Screens (PubChem BioAssay)
D1 agonist: Allosteric Agonists of the Human D1 Dopamine Receptor: qHTS; HEK293 T-REx D1 cells, calcium flux, agonist mode; 360,000 compounds, 1% hits; activation, % at 2 µM; D(1A) dopamine receptor (Homo sapiens), P21728; note: 0% is about no effect
Target sequence (P21728 whole entry, looked up): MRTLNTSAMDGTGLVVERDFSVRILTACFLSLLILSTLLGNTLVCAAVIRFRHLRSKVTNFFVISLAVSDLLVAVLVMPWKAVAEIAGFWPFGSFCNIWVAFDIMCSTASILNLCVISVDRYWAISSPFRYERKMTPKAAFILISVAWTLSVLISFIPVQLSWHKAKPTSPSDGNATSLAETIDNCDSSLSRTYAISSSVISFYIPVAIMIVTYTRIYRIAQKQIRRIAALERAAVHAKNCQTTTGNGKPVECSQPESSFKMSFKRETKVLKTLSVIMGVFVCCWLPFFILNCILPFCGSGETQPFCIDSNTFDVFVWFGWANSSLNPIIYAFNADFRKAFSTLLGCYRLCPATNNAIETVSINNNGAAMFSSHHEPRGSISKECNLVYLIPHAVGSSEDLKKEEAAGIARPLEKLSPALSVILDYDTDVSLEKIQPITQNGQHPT
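Inducible HEK293 T-REx D1 cells, force-coupled to calcium signalling, were plated at 4000 cells/well with tetracycline and held overnight at 30 C. After no-wash calcium dye loading, compound-evoked calcium rise over 180 s flagged agonists.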
TRHR enhancer-1: qHTS for Small Molecule Agonists and Allosteric Enhancers of Human TRH Receptor: Primary Screen for Enhancers. Thyrotropin-releasing hormone receptor (Homo sapiens), P34981. TRHR cells, fluo-8 calcium fluorescence, EC20 TRH enhancement. 360,000 compounds, 0.66% hits. AID 493056, 2011. enhancement, % at 2 µM; in the data active = enhancement above about 30%; note: 0% is about no effect
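TRHR-expressing cells loaded with fluo-8 calcium dye were read kinetically (ex 480/em 530) during compound addition, then stimulated with an EC20 of TRH (10 nM final). Enhancement of the Gq-mediated intracellular calcium response was scored.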
D1 PAM: Potentiators of Human D1 Dopamine Receptor: qHTS; D(1A) dopamine receptor (Homo sapiens), P21728; HEK293 TREx D1 cells, calcium flux, dopamine EC20 potentiation; potentiation, % at 10 µM; 360,000 compounds, 0.036% hits; AID 504651, 2011; in the data active = potentiation above about 30%; note: 0% is about no effect
TRHR agonist-1: qHTS for Small Molecule Agonists and Allosteric Enhancers of Human TRH Receptor: Primary Screen for Agonists; TRHR cells, calcium flux fluo-8, FDSS agonist mode; activation, % at 2 µM; Thyrotropin-releasing hormone receptor (Homo sapiens), P34981; 360,000 compounds, 0.18% hits; note: 0% is about no effect
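Fluo-8-loaded TRHR cells; 10 s baseline, compound added, kinetic Ca2+ fluorescence read 1/s, agonist mode.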
D1 antag: Antagonist of Human D 1 Dopamine Receptor: qHTS; HEK293 TREx D1 cells, calcium flux, dopamine EC80; stronger effect = lower value; activity change, negative = inhibition, % at 10 µM; 360,000 compounds, 3.2% hits; in the data active = activity change below about -30%; note: % is set by controls: 0 for no effect and ±100 for the full control effect
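Allosteric or orthosteric antagonism assessed as attenuation of the calcium response to EC80 dopamine, added 180 s after compound, in induced HEK293 Trex D1 cells loaded with no-wash calcium dye.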
TRHR enhancer-2: qHTS for Small Molecule Agonists and Allosteric Enhancers of Human TRH Receptor: Confirmation Screen for Enhancers. shares compounds with TRHR enhancer-1. TRH receptor cell assay, enhancer confirmation qHTS. activity change, negative = inhibition, % at 46.1 µM. 970 tested, under 10 active; active = well fitted curve in the direction sought with a large enough effect; inconclusive = small, poorly fitted or top-dose-only effect, or another doubt; inactive = no such curve, though single readings can be large; an effect the other way counts as inactive or inconclusive;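 note: compound effect scored on response to added TRH at EC20 of 10 nM; 0% is about no effect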
TRHR agonist-2: qHTS for Small Molecule Agonists and Allosteric Enhancers of Human TRH Receptor: Confirmation Screen for Agonists; AID 493078, 2011; Potency, µM (titrated, usually from 46.1 µM), inactives show top-dose activation, usual class: activators; TRHR-expressing cells, agonist activation read-out; shares compounds with TRHR enhancer-1; 970 compounds, 8% hits; active = well fitted curve in the direction sought with a large enough effect; inconclusive = small, poorly fitted or top-dose-only effect, or another doubt; inactive = no such curve, though single readings can be large; an effect the other way counts as inactive or inconclusive; note: potency is the fitted concentration of half-maximal effect; 0% is about no effect; nearly all actives have a fitted effect of over 75% in size
Starred values were filed as active, the others as inactive; ? = inconclusive; . = not tested or not shown. Shown are actives, neighbours in structure and some others; about 4.6% of the full set was active somewhere. Cut-off read from the data, not from the text of the source, unless noted: active = activation above about 30%; inactive = the rest.

SMILES	D1 agonist	TRHR enhancer-1	D1 PAM	TRHR agonist-1	D1 antag	TRHR enhancer-2	TRHR agonist-2
Cc1noc2ncnc(N3CCN(c4cccc(C(F)(F)F)c4)CC3)c12	10.7	-12.0	-3.0	0.5	-7.0	.	.
COc1cccc(N2CCN(c3ncnc4c3nc3n4CCCCC3)CC2)c1	6.2	-4.7	0.2	-0.7	-14.0	.	.
COc1ccccc1NC(=O)CC1COc2ccccc2O1 (stereo unspecified)	1.3	46.5*	-4.0	-0.4	9.1	4.7	1.4%
CN(CC(=O)NCc1ccc2c(c1)OCO2)S(=O)(=O)c1ccc(F)cc1	1.1	42.5*	2.3	-0.2	0.5	8.3	-0.7%
Cn1c(-c2nonc2N)nc2ccccc21	2.9	-6.2	0.6	0.1	6.5	.	.
CCOC(=O)c1c(NC(=O)Cn2c(C)nc3ccccc32)sc2c1CCC2	6.4	60.1*	-4.1	-0.8	3.2	-5.3	5.5%
CNCCOCC(O)CSc1ccccc1 (stereo unspecified)	2.1	-0.6	-3.5	0.1	-15.6	.	.
O=C(NCC(c1cccs1)N1CCOCC1)c1cc(=O)[nH]c2ccccc12 (stereo unspecified)	1.1	4.8	4.2	0.3	1.0	.	.
CN(C)c1ccc(CNC(=O)c2ccc(Cn3c(=O)c4cccn4c4cccnc43)cc2)cc1	3.2	-1.4	1.6	0.0	8.2	.	.
O=C(Nn1cnnc1)c1cccc(S(=O)(=O)N2CCOCC2)c1	6.8	5.0	0.1	102.1*	1.2	4.7	-0.7%
Cc1ccc(C(=O)CCNc2cccc(Br)c2)o1	1.0	65.8*	-5.2	-1.0	-13.2	-9.9	1.7%
CCN(CC)c1ccc(/C=c2\sc3nc4ccccc4n3c2=O)c(O)c1	179.2*	-1.9	-0.1	26.3	-38.3*	2.3	20.6µM*
c1coc(-c2ccnc3ncnn23)c1	5.1	49.1*	-3.5	-0.6	1.5	-5.5	-0.7%
Cc1cccc(NC(=O)CSCc2cc(=O)n3c(C)csc3n2)c1C	0.1	-0.5	-7.1	0.3	12.8	.	.
COc1c(C)cc(C(=O)C2CCCN(C(=O)CCc3scnc3C)C2)cc1C (stereo unspecified)	3.8	52.7*	-6.2	-0.8	-0.2	-2.7	-0.5%
COc1cc([N+](=O)[O-])c2nccnc2c1	2.4	44.4*	-5.4	-0.2	3.2	12.7	0.9%
CCn1c(C)c(C)c2cc(C(=O)NC3CCCCCC3)ccc21	0.6	44.6*	0.5	-0.2	-2.0	?	2.0%
O=C(CCCc1nc(-c2ccc(Cl)cc2)no1)NCC1CCCO1 (stereo unspecified)	8.1	3.1	-5.0	0.3	-18.6	.	.
CC(NC(=O)c1cc(Br)cs1)C1CCCO1 (stereo unspecified)	-3.0	52.2*	-0.5	-0.2	-11.7	-4.1	-0.9%
N#C/C(=C/c1ccc(F)cc1)c1nc(CCN2C(=O)c3ccccc3C2=O)cs1	21.7	7.0	-7.7	28.1	-18.1	-1.3	2.6%
Cc1ccc(S(=O)(=O)NCC(=O)OCc2cc(=O)oc3cc(C)ccc23)cc1	4.1	1.8	-6.5	-0.3	-27.3	.	.
O=C(COC(=O)c1cccnc1SC(F)F)NC1CC1	1.1	1.6	5.2	0.1	-11.1	.	.
CCc1ccc(C(=O)/C=C/Nc2ccc(S(=O)(=O)Nc3onc(C)c3C)cc2)cc1	11.8	-1.5	-4.0	0.6	12.2	.	.
N#CC1=C(N)Oc2ccccc2C12C(=O)Nc1n[nH]c(-c3ccccc3)c12 (stereo unspecified)	4.8	-4.8	4.5	-0.1	1.7	.	.
COc1ccc(-n2cc(C(=O)N(CCN(C)C)Cc3ccccc3)c3ccccc3c2=O)cc1	4.5	73.6*	-1.4	2.4	-3.1	-3.1	0.6%
SMILES	D1 agonist	TRHR enhancer-1	D1 PAM	TRHR agonist-1	D1 antag	TRHR enhancer-2	TRHR agonist-2
O=C1c2ccccc2C(=O)N1CCN1CCCCC1	8.1	-8.3	-1.5	0.2	-11.3	.	.
COc1ccc(NC(=O)COC(=O)c2ccc(N3CCCC3=O)cc2)cc1OC	3.5	43.4*	-8.1	0.3	11.6	4.0	-0.6%
CCC(=O)c1ccc(OCC(O)Cn2nc(C)cc2C)cc1 (stereo unspecified)	1.1	0.2	0.2	0.1	-16.5	.	.
CC(/C=N/NC(=O)CSc1nc2ccccc2n1C)=C\c1ccco1	-0.9	-1.1	-0.1	-0.7	-3.1	.	.
CCOc1cc(/C=C2/SC(=S)N(CC3CCCO3)C2=O)ccc1O (stereo unspecified)	67.8*	5.1	6.8	43.2*	2.0	?	16.4µM*
CN(C)CCc1cc2c(c3c1ccc1ccccc13)OCO2	15.4	1.4	-2.4	1.5	-3.8	.	.
COc1ccc(C(CNC(=O)CCNS(=O)(=O)c2ccc(Br)cc2)N2CCCC2)cc1 (stereo unspecified)	47.7*	47.8*	-7.7	-0.5	-63.1*	-6.4	4.5%
CS(=O)(=O)N(Cc1nnc(-c2cccs2)o1)c1ccc(Cl)cc1F	6.2	-2.5	-3.8	0.8	3.8	.	.
Cc1cc(O)c(C2(C(F)(F)F)NCCNC2=O)cc1C (stereo unspecified)	3.5	42.8*	-5.5	1.5	1.5	-2.9	-0.3%
Cc1ccc(C)c(CSc2nc3c([nH]c4ccccc43)c(=O)n2C)c1	0.7	-2.5	-1.6	0.0	6.5	.	.
Cc1cccc(C)c1NC(=O)COC(=O)c1ccccc1Nc1ccccc1	2.9	2.1	2.0	34.9*	-7.9	-3.4	-0.8%
CCOc1ccc(C(=O)C(C)OC(=O)Cn2cnc3c2c(=O)n(C)c(=O)n3C)cc1 (stereo unspecified)	5.3	-1.2	2.8	-0.2	12.4	.	.
C=CCN(CC=C)Cc1c(C)[nH]c2c(C)c(C)ccc2c1=O	1.9	44.5*	-6.3	-1.2	1.7	-3.7	-0.7%
